The results in this text go back to PMC7862700, “An all-to-all approach to the identification of sequence-specific readers for epigenetic DNA modifications on cytosine”.

What all share (assay): DAPPL (digital affinity profiling via proximity ligation, sequencing); 10 mM Tris-HCl pH 7.5, 50 mM NaCl, 1 mM DTT, 4% glycerol, room temperature, 30 min; GST-TFs on glutathione beads, 16-mer random dsDNA library, 0.1% formaldehyde crosslink after washing; high values mean tight binding
In assay [1] the target is T1, FEV (Homo sapiens, UniProt Q99581 1-238).
T1 sequence: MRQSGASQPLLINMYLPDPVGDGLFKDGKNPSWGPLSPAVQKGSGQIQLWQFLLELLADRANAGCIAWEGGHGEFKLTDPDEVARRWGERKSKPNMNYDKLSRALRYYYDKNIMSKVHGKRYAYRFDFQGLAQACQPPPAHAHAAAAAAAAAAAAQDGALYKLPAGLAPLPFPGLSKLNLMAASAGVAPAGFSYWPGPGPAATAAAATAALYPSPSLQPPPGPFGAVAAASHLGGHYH
The following applies: protein: recombinant; tags: N-terminal GST; dsDNA, one strand shown. The gist of the method:
(§1)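 Pools of DNA-barcoded human transcription factors, expressed in yeast as GST fusions on glutathione beads and combined with a tag-only sample, were incubated with 200 nmole of a 16-mer random double-stranded DNA library. Incubation took 30 min at room temperature in Tris/NaCl/DTT/glycerol buffer and was followed by washing, 0.1% formaldehyde crosslinking, proximity ligation (BsaI/T4 ligase, 1 h, 37 °C), PCR amplification and sequencing on an Illumina NextSeq500. Binding signal is the ratio of a hexamer's read frequency for a factor to its frequency for the tag-only sample.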

Assay [2] deals with ETV5 (Homo sapiens, UniProt P41161 1-510). The following applies: protein: recombinant; tags: N-terminal GST; dsDNA, one strand shown. The gist of the method: as §1
Sequence of ETV5 (P41161 whole entry): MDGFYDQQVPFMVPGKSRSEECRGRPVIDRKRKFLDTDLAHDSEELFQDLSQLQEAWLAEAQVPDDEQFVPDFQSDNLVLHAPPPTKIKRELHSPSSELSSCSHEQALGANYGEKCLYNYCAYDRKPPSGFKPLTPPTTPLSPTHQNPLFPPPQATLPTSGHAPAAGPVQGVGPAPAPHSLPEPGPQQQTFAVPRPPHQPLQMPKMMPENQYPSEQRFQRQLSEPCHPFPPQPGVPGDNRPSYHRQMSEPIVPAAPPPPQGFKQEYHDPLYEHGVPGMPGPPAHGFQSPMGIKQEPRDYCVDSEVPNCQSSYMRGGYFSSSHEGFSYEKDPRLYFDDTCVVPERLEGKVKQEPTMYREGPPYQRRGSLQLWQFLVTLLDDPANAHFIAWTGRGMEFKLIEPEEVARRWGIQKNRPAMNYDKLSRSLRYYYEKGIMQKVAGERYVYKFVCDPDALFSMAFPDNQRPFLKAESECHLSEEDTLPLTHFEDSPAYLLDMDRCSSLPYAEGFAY
For assay [3], the target named is HSF1 (Homo sapiens, UniProt Q00613 1-529). The following applies: protein: recombinant; tags: N-terminal GST; chain copies: 3; dsDNA, one strand shown. The method, boiled down: as §1
Sequence of HSF1 (Q00613 whole entry): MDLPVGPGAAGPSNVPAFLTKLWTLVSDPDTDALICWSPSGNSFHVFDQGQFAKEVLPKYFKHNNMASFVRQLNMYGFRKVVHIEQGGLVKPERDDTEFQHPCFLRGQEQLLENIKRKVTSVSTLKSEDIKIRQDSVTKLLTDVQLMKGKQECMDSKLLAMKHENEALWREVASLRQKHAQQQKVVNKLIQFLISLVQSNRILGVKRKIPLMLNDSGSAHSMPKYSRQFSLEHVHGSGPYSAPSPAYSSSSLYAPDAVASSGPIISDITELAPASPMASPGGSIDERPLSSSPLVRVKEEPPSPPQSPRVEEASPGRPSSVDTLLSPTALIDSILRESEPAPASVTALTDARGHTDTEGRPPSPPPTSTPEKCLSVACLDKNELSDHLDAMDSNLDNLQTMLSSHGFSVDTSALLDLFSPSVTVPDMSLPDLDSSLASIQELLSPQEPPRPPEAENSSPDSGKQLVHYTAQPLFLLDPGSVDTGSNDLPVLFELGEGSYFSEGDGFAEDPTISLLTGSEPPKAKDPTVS
Assay [4] addresses T2, SPIC (Homo sapiens, UniProt Q8N5J4 1-248).
T2 sequence: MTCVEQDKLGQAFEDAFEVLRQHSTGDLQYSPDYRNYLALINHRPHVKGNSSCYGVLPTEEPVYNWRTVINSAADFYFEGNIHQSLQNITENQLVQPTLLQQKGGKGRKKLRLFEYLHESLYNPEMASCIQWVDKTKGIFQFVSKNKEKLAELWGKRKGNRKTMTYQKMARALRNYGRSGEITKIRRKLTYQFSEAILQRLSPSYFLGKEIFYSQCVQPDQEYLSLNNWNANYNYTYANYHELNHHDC
The settings on record: protein: recombinant; tags: N-terminal GST; dsDNA, one strand shown. The gist of the method:
as §1

The target of assay [5] is ELF4 (Homo sapiens, UniProt Q99607 1-663). The settings on record: protein: recombinant; tags: N-terminal GST; dsDNA, one strand shown. The gist of the method:
as §1

Assay [6] concerns the target T3, ELK4 (Homo sapiens, UniProt P28324-2 1-405).
T3 sequence: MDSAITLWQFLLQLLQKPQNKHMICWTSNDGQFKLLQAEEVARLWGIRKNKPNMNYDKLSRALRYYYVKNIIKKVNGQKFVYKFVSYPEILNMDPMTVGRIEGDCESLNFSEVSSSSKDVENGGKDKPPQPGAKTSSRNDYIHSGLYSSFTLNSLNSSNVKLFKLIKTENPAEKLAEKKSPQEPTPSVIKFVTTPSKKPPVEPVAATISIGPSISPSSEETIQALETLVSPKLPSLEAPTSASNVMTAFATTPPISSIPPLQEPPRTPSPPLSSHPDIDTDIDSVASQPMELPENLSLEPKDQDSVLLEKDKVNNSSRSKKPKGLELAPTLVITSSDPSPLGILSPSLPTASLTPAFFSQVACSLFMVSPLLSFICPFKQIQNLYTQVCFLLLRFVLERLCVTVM
The settings on record: protein: recombinant; tags: N-terminal GST; dsDNA, one strand shown. The gist of the method:
as §1

The target of assay [7] is T4, ETV2 (Homo sapiens, UniProt O00321 1-342).
T4 sequence: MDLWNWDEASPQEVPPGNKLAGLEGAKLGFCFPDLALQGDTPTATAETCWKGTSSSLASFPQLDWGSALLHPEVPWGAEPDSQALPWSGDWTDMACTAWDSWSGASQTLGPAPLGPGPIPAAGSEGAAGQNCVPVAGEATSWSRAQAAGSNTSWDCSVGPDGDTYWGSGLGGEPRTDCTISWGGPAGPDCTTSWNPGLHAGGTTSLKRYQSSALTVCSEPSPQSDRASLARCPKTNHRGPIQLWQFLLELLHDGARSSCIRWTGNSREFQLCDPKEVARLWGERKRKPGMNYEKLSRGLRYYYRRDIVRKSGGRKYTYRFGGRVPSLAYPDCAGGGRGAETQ
The following applies: protein: recombinant; tags: N-terminal GST; dsDNA, one strand shown. The gist of the method:
as §1

Assay [8] has as its target T5, ELF3 (Homo sapiens, UniProt P78545 1-371).
T5 sequence: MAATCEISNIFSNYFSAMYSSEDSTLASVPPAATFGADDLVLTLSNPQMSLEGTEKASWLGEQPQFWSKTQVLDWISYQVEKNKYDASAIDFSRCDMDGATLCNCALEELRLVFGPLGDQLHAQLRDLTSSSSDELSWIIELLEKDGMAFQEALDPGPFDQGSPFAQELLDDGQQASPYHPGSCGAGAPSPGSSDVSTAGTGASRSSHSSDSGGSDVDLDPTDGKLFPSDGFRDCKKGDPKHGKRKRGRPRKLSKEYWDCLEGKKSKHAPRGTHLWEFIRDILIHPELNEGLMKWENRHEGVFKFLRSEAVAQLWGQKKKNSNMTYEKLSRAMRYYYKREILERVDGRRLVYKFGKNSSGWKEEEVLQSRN
The settings on record: protein: recombinant; tags: N-terminal GST; dsDNA, one strand shown. The gist of the method: as §1

Assay [9] concerns the target CRX (Homo sapiens, UniProt O43186 1-299). The settings on record: protein: recombinant; tags: N-terminal GST; dsDNA, one strand shown. The method, boiled down:
as §1

Assay [10] concerns the target ETV1 (Homo sapiens, UniProt P50549 1-477). The following applies: protein: recombinant; tags: N-terminal GST; dsDNA, one strand shown. The gist of the method:
as §1

In assay [11] the target is T6, ERF (Homo sapiens, UniProt P50548 1-548).
T6 sequence: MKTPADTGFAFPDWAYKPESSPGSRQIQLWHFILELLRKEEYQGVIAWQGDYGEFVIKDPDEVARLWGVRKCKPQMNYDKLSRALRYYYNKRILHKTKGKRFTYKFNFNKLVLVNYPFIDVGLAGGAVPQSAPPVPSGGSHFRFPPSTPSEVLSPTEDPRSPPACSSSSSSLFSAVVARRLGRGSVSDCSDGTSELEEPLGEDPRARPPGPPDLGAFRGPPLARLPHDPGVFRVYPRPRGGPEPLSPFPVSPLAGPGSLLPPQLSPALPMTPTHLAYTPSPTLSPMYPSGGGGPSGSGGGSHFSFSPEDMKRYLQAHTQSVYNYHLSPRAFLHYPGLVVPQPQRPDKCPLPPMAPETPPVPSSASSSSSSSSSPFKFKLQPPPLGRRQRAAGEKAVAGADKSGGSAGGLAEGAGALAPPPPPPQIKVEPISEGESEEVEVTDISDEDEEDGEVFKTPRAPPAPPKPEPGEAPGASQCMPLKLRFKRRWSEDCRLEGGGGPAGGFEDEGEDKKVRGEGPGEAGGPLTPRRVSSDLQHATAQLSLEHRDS
The settings on record: protein: recombinant; tags: N-terminal GST; dsDNA, one strand shown. The gist of the method:
as §1

Assay [12] has as its target T7, ETV3L (Homo sapiens, UniProt Q6ZN32 1-361).
T7 sequence: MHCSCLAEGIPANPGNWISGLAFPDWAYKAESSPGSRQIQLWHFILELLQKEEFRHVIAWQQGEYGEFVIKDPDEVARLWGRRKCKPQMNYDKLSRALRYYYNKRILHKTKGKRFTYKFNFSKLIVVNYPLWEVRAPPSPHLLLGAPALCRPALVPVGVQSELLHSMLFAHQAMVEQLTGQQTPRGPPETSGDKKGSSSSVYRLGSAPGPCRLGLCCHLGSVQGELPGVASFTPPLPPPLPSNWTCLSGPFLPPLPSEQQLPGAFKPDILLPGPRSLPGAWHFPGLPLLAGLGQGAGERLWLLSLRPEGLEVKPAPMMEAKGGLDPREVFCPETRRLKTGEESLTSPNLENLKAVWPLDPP
The settings on record: protein: recombinant; tags: N-terminal GST; dsDNA, one strand shown. The gist of the method:
as §1

Assay [13] addresses T8, ETS2 (Homo sapiens, UniProt P15036 1-469).
T8 sequence: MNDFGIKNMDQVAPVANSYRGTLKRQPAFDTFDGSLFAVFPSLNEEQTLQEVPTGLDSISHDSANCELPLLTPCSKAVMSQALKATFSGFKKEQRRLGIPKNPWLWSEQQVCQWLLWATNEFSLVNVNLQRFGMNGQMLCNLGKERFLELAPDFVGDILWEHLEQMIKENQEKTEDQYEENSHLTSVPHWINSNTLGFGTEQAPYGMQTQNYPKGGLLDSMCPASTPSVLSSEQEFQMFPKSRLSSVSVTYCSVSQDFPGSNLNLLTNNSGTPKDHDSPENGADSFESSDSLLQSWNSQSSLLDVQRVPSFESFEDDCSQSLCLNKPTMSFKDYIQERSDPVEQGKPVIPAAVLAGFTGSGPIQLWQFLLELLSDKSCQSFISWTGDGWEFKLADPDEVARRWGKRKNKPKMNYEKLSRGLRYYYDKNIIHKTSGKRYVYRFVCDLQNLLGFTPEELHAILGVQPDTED
The settings on record: protein: recombinant; tags: N-terminal GST; dsDNA, one strand shown. The method, boiled down:
as §1

Assay [14] concerns the target T9, SPDEF (Homo sapiens, UniProt O95238 1-335).
T9 sequence: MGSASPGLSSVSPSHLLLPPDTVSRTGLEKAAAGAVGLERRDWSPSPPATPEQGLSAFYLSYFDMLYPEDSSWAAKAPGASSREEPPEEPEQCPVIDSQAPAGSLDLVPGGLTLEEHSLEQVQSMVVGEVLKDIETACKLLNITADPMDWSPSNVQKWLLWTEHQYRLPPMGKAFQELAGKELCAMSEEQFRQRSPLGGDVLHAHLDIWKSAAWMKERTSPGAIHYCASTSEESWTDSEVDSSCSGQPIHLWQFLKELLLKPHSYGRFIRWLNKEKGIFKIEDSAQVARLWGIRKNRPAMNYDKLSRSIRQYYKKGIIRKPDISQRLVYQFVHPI
The settings on record: protein: recombinant; tags: N-terminal GST; dsDNA, one strand shown. The method, boiled down: as §1

The target in assay [15] is T10, ETV7 (Homo sapiens, UniProt Q9Y603 1-341).
T10 sequence: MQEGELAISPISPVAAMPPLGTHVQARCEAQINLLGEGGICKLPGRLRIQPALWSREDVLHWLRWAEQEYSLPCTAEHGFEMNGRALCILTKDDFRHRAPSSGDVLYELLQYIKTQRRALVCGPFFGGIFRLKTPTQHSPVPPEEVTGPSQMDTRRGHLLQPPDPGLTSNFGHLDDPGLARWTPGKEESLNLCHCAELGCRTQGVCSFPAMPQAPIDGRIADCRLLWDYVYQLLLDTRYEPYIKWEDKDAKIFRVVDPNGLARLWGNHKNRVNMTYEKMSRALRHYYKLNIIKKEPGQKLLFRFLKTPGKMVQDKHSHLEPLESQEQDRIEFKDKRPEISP
The settings on record: protein: recombinant; tags: N-terminal GST; dsDNA, one strand shown. The method, boiled down:
as §1

The target of assay [16] is T11, ELF5 (Homo sapiens, UniProt Q9UKW6-2 1-255).
T11 sequence: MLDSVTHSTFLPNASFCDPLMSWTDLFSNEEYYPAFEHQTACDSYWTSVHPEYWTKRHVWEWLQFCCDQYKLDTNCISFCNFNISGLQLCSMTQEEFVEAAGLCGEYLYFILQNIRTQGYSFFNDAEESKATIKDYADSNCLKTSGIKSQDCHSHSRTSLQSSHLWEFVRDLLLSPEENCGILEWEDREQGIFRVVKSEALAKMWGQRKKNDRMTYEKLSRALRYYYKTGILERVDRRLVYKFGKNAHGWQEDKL
The following applies: protein: recombinant; tags: N-terminal GST; dsDNA, one strand shown. The gist of the method:
as §1

Assay [17] addresses T12, ETV3 (Homo sapiens, UniProt P41162-2 1-143).
T12 sequence: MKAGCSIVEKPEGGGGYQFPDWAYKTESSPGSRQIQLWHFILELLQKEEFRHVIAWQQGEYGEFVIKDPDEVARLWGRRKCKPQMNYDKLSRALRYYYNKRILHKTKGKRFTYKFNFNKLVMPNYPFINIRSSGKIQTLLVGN
The following applies: protein: recombinant; tags: N-terminal GST; dsDNA, one strand shown. The method, boiled down: as §1

Assay [18] concerns the target ETV6 (Homo sapiens, UniProt P41212 1-452). The settings on record: protein: recombinant; tags: N-terminal GST; dsDNA, one strand shown. The gist of the method:
as §1

Sequence of ETV1 (P50549 whole entry): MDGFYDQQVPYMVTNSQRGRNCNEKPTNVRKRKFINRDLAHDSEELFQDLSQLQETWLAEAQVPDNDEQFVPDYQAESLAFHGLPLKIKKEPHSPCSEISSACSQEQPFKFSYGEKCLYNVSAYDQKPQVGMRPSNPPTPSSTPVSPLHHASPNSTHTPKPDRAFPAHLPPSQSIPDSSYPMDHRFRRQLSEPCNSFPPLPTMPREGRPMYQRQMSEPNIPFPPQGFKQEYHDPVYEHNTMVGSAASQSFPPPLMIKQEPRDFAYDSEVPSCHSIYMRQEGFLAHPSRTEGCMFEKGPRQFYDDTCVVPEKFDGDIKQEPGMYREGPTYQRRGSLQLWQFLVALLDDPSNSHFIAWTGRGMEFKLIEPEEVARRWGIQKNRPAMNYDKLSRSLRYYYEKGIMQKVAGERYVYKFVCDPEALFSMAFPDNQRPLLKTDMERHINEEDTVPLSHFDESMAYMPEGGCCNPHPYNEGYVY
Sequence of CRX (O43186 whole entry): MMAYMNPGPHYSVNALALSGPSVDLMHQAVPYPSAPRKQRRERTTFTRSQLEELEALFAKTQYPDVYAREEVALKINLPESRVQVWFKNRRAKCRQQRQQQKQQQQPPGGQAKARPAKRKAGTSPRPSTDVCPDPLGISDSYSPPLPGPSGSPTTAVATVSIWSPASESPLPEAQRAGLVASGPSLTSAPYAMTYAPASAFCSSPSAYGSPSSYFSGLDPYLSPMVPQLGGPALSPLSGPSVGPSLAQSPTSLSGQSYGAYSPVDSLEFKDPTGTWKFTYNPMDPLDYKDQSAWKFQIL
Sequence of ELF4 (Q99607 whole entry): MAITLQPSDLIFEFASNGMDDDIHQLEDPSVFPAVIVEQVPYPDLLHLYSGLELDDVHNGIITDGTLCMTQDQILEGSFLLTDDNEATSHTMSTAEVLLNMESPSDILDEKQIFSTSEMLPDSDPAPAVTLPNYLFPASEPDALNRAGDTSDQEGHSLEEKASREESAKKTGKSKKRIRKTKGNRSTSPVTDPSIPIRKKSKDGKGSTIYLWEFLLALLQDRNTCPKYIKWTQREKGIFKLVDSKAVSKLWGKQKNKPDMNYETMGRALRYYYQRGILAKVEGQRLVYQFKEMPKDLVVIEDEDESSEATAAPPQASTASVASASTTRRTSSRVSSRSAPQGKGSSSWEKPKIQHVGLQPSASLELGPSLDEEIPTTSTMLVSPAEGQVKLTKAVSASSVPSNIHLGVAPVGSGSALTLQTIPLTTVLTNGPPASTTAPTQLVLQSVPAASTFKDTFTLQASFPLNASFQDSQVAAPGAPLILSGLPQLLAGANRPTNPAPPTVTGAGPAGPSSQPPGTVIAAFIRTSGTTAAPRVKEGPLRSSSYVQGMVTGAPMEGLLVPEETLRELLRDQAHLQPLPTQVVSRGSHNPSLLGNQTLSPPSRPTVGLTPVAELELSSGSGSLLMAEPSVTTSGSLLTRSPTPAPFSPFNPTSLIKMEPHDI
Sequence of ETV6 (P41212 whole entry): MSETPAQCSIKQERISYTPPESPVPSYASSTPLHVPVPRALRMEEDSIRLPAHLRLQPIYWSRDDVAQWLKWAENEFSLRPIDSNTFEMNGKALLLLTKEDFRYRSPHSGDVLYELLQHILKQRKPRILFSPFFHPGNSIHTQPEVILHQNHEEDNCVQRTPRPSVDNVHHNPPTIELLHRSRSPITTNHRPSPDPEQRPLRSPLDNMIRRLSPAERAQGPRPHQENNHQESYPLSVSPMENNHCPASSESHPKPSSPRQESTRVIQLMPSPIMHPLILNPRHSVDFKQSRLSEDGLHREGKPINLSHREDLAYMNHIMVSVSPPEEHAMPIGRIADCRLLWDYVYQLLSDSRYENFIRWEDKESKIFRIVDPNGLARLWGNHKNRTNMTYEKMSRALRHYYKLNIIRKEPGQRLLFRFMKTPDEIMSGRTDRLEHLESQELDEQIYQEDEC

As for TCCTCG, the binding signal is 1.37 fold enrichment (6-mer frequency, TF over GST control) in assay [1]; 1.51 fold enrichment (6-mer frequency, TF over GST control) in assay [2]; 1.54 fold enrichment (6-mer frequency, TF over GST control) in assay [3]; 1.45 fold enrichment (6-mer frequency, TF over GST control) in assay [4]; 1.51 fold enrichment (6-mer frequency, TF over GST control) in [5]; 1.41 fold enrichment (6-mer frequency, TF over GST control) in assay [6]. Besides, the binding signal in assay [7] is 1.66 fold enrichment (6-mer frequency, TF over GST control); in [8] it was 1.53 fold enrichment (6-mer frequency, TF over GST control); in [9], 1.37 fold enrichment (6-mer frequency, TF over GST control); in [10], 1.65 fold enrichment (6-mer frequency, TF over GST control); in assay [11], 1.48 fold enrichment (6-mer frequency, TF over GST control); in assay [12], 1.57 fold enrichment (6-mer frequency, TF over GST control). Further, the binding signal in assay [13] was 1.35 fold enrichment (6-mer frequency, TF over GST control); in assay [14] it was 1.33 fold enrichment (6-mer frequency, TF over GST control); in assay [15], 1.49 fold enrichment (6-mer frequency, TF over GST control); in [16], 1.93 fold enrichment (6-mer frequency, TF over GST control); in assay [17], 1.5 fold enrichment (6-mer frequency, TF over GST control); in [18] it was 1.48 fold enrichment (6-mer frequency, TF over GST control).
